Screens from PubChem BioAssay.
In the library only some 2.9% were active in any assay of this set; here they are far more common.
BioA inh = BioA (M. tuberculosis) enzyme inhibition | inhibition, % at 9.99 µM | 360,000 compounds, 0.096% hits | purified M. tuberculosis BioA enzyme, plate reader; in the data active = inhibition above about 40%
FadD28 FP inh = inhibitors of Mycobacterium tuberculosis FadD28 bisubstrate binding. FadD28 bisubstrate probe binding, fluorescence polarization. inhibition, % at 12.5 µM. 360,000 compounds, 0.22% hits. AID 588549; in the data active = inhibition above about 8.5%, passing the limit was not always enough
GDH-TPI inh = counter-screen for M. tuberculosis FBA inhibitors: GDH-TPI coupled enzymes. GDH-TPI coupled enzyme counterscreen, NADH absorbance. inhibition, % at 4.8 µM. 360,000 compounds, 1.2% hits; in the data active = inhibition above about 30%;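 note: 0% = DMSO wells and 100% = wells lacking the enzyme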
Mtb hypoxia inh = inhibitors of hypoxia-regulated fluorescent reporter in Mycobacterium tuberculosis | M. tuberculosis hypoxia-regulated fluorescent reporter, fluorescence | fluorescence inhibition, % (test concentration not listed) | 300,000 compounds, 0.1% hits | AID 1159583; in the data active = fluorescence inhibition mostly above about 23%, no sharp cut-off; inactive = mostly below about 17%
FBA Mtb inh = Mtb fructose-bisphosphate aldolase inhibition | P9WQA3 | purified M. tuberculosis FBA, fluorescence read-out | inhibition, % at 1 µM | 360,000 compounds, 2.3% hits | AID 588726; in the data active = inhibition above about 27%;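 note: 0% = vehicle and 100% = reference inhibitor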
Target sequence (P9WQA3 whole entry, looked up): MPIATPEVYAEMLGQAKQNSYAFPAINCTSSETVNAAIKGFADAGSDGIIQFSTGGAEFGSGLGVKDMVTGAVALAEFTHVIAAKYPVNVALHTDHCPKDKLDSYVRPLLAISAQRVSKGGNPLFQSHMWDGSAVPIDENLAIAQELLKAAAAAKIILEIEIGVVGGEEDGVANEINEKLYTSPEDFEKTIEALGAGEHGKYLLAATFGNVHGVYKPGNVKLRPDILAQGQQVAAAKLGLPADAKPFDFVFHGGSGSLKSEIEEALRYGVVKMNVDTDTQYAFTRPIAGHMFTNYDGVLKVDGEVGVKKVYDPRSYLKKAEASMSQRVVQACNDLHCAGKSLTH
Active calls of the source: *; nt = not tested or not shown; + = active, no number.

SMILES	BioA inh	FadD28 FP inh	GDH-TPI inh	Mtb hypoxia inh	FBA Mtb inh
O=C(NCc1ccc(Cl)cc1)c1ccc(CNc2c(N3CCOCC3)c(=O)c2=O)cc1	0.1	-1.4	3.4	-5.9	5.8
O=C(Cc1cc(=O)oc2cc(O)ccc12)NC(Cc1ccc(Cl)cc1)C(=O)O (stereo not given)	-0.7	-0.1	7.1	-4.2	+
O=C(O)CCCCCN1C(=O)/C(=C\c2ccc(-c3ccc(Cl)cc3)o2)SC1=S	-1.3	1.4	9.1	5.4	1.3
Cc1ccccc1N1CCN(Cc2c(C#N)c3ccccc3n2C)CC1	nt	-0.5	-4.3	-6.8	1.8
c1ccc(-c2ccc3[nH]ccc3c2)cc1	2.1	-5.7	-0.4	9.0	0.1
O=C1c2ccccc2NC(c2ccc(O)cc2)N1N=Cc1ccc(O)cc1 (stereo not given)	nt	nt	nt	5.9	nt
COc1cc2c(cc1OC)-c1c3c(cc4c1C(C2)N(C)CC4)OCO3 (stereo not given)	nt	nt	nt	7.9	nt
COc1ccc(-c2cc3ncnc(Cl)c3s2)cc1	-6.0	-0.5	16.4	nt	+
O=C(Nc1nc2cc3c(cc2s1)OCCO3)c1cccc(N2C(=O)CCC2=O)c1	-4.6	-1.2	31.2*	5.6	4.2
Cc1cc(=O)oc2cc(NC(=O)C3CCCC3)ccc12	-0.6	-2.1	12.6	0.4	155.4*
COc1cc2c(c(O)c1OC)-c1c(cc(OC)c(OC)c1O)C(OC(=O)c1ccccc1)[C@@](C)(O)C(C)C2OC(C)=O (stereo not given in full)	nt	nt	nt	6.1	nt
Cc1c(C)c2c(OCC(=O)NCc3ccccn3)cc3c(c2oc1=O)CCC(C)(C)O3	8.7	-4.1	23.5	nt	+
N#C/C(=C\c1ccco1)C(=O)NCC1CCCO1 (stereo not given)	-1.9	-2.4	45.8*	-1.4	-0.3
NS(=O)(=O)c1ccc(NC=C2C(=O)OC3(CCCCC3)OC2=O)cc1	0.7	1.1	31.8*	0.3	-1.3
CC(C)NC(=O)Nc1ccc2c(c1)C(=O)N([C@@H](C)CO)C[C@H](C)[C@@H](CN(C)Cc1ccc(C(F)(F)F)cc1)O2	-2.1	nt	nt	nt	nt
CN1C(=O)C(=Cc2ccc(N3CCCCC3)o2)C(=O)N(C)C1=S	nt	0.6	5.4	nt	-21.8
Cn1c(C(=O)N2COCC2(C)C)cc2c(=O)n3ccccc3nc21	-1.2	-0.1	-4.3	8.2	+
CCOC(=O)c1c(-c2ccccc2)cn2ccccc12	-0.3	-3.9	10.6	nt	168.2*
O=C(CN1CCCC1)N/N=C/c1ccc(-c2cccc(Cl)c2)o1	0.4	-9.7	31.9*	nt	0.5
CC(C)CS(=O)(=O)C1=NN2C(=N)/C(=C\c3ccc(OC(=O)c4ccco4)cc3)C(=O)N=C2S1	1.5	3.9	33.8*	nt	-2.4
COc1ccccc1NS(=O)(=O)c1cccc(C(=O)NN=Cc2ccc(NC(C)=O)cc2)c1	nt	nt	nt	2.5	nt
CC1(C)C=C(c2ccc(C=O)s2)CC(C)(C)N1	0.8	-1.7	39.5*	nt	-0.8
COc1cc(/C=N/NC(=O)c2cc(-c3ccccc3OC(C)C)nc3ccccc23)ccc1O	nt	-6.0	39.8*	nt	-2.8
N#C/C(=C\c1ccc(O)cc1)C(=O)NCc1ccccc1	-0.4	0.8	21.9	7.3	0.5
CCOC(=O)/C(C#N)=C1/C=C(C)NC(c2ccccc2O)=N1	1.9	0.5	22.9	14.2	6.0
SMILES	BioA inh	FadD28 FP inh	GDH-TPI inh	Mtb hypoxia inh	FBA Mtb inh
CC(=NNC(=O)c1ccc(O)cc1)c1ccc2c(c1)OCCO2	nt	nt	nt	0.5	nt
C[C@@H]1CN([C@H](C)CO)C(=O)c2cc(NS(=O)(=O)c3ccccc3)ccc2O[C@@H](C)CCCCO[C@@H]1CN(C)S(=O)(=O)c1ccc(F)cc1	-3.5	nt	nt	nt	nt
COc1ccc(C(=O)NC(=Cc2ccccc2)C(=O)NC(CC(C)C)C(=O)O)cc1 (stereo not given)	nt	nt	nt	4.0	nt
O=C(c1ccccn1)N1C[C@@H]2[C@H](c3ccccc31)[C@H](CO)N2C(=O)C1CC1	-1.3	nt	nt	nt	nt
Nc1c(Cl)ncnc1N/N=C/c1ccc(O)cc1	nt	-3.0	42.2*	nt	2.0
COc1ccc(-c2ccc3c(c2)CNCc2cnnn2-3)cc1	4.5	-4.9	nt	nt	114.6*
O=C(OCC#CCSc1nnc(-c2ccc(Br)cc2)o1)c1ccco1	nt	-4.1	-9.3	35.2*	0.8
CCCc1cc(=O)oc2cc(OCC(=O)NCCN3CCOCC3)c(Cl)cc12	-1.6	0.4	32.7*	nt	16.4
CC(=NCc1ccccc1)c1ccc(O)cc1O	-2.1	-0.9	33.6*	nt	-1.3
C[C@@H]1CCCCO[C@@H](CN(C)C(=O)c2ccncc2)[C@@H](C)CN([C@@H](C)CO)C(=O)c2cc(NC(=O)NC3CCCCC3)ccc2O1	1.7	nt	nt	nt	nt
CC(Oc1ccc2oc(-c3ccccc3)c(C(=O)O)c2c1)C(=O)O (stereo not given)	2.0	-0.9	6.3	0.1	+
C/C=C/c1ccc2c(c1)O[C@H](CN(C)C(=O)Nc1ccccc1)[C@@H](C)CN([C@@H](C)CO)S2(=O)=O	3.0	nt	nt	nt	nt
C[C@H](CO)N1C[C@H](C)[C@H](CN(C)C(=O)Nc2ccc(F)cc2)Oc2ccc(NS(=O)(=O)c3cn(C)cn3)cc2CC1=O	-1.8	nt	nt	nt	nt
COc1ccccc1OCc1nc(C#N)c(NCc2ccco2)o1	1.4	0.5	1.2	nt	2.9
OCCCCCNc1ncnc2ccccc12	-0.1	-3.2	-0.8	nt	-3.1
COc1ccc(C=NOCc2nc3c4c(ncn3n2)Oc2ccc3ccccc3c2C4c2ccccc2)cc1 (stereo not given)	nt	nt	nt	6.5	nt
Cc1onc(-c2ccccc2Cl)c1C(=O)Nc1nnc(-c2cccc([N+](=O)[O-])c2)s1	1.9	-1.8	34.6*	8.5	2.9
C=CCC(CC(=O)NC(CO)Cc1ccccc1)C(=O)NC(COC(=O)C(CC=C)CC(=O)OC(C)(C)C)Cc1c[nH]c2ccccc12 (stereo not given)	nt	nt	nt	2.1	nt
O=C(NCCCN1CCOCC1)/C(=C/c1ccc(-c2cccc([N+](=O)[O-])c2)o1)NC(=O)c1ccccc1	6.1	-1.7	39.8*	nt	-3.8
CCN1[C@@H]2Cn3c(ccc(-c4ccccc4OC)c3=O)[C@H]1[C@@H](C(=O)N[C@@H](C)c1ccccc1)[C@@H]2CO	-0.6	nt	nt	nt	nt
COc1ccc(NC(=O)C2CC=CC3CCN(Cc4ccccc4)C(=O)C32)cc1 (stereo not given)	nt	nt	nt	6.6	nt
Cc1cccc(S(=O)(=O)C(C#N)c2nc3ccccc3nc2N2CCCC2)c1 (stereo not given)	-0.9	-6.3	6.7	24.1	74.4*
CCCCCCCCCCCCCCCCn1cc[n+](CC(C)=O)c1	nt	35.6*	-10.0	15.1	-0.9
COC(=O)c1ccc2c(C)c(C(C)(C)O)[nH]c2c1	-2.5	1.4	19.2	2.7	+
